Assay results as given in PubChem BioAssay AID720504 (National Center for Advancing Translational Sciences (NCATS), 2013).
The whole screen tested about 360,000 compounds, of which about 10,000 (2.8%) were called active. Another 4% or so got no clear call; they are omitted. The call rests on the fitted dose curve; in most records, active means well fitted inhibition curve with a large enough effect; inconclusive means small, poorly fitted or top-dose-only effect; inactive means flat fitted curve, though single readings scatter. Many of the other results were omitted from the sample, so actives are more common in it than they were.

molecular target: Serine/threonine-protein kinase PLK1 (Homo sapiens) (UniProt P53350); assay: qHTS for Inhibitors of PLK1-PDB (polo-like kinase 1 - polo-box domain): Primary Screen; details: Plk1 PBD binding of FITC phosphopeptide, fluorescence polarization; further: nearly all actives have a fitted effect of over 65% in size; on max response, negative = inhibition: series mostly up to about 57 µM
Sequence (P53350 whole entry, looked up, the tested form may be a part): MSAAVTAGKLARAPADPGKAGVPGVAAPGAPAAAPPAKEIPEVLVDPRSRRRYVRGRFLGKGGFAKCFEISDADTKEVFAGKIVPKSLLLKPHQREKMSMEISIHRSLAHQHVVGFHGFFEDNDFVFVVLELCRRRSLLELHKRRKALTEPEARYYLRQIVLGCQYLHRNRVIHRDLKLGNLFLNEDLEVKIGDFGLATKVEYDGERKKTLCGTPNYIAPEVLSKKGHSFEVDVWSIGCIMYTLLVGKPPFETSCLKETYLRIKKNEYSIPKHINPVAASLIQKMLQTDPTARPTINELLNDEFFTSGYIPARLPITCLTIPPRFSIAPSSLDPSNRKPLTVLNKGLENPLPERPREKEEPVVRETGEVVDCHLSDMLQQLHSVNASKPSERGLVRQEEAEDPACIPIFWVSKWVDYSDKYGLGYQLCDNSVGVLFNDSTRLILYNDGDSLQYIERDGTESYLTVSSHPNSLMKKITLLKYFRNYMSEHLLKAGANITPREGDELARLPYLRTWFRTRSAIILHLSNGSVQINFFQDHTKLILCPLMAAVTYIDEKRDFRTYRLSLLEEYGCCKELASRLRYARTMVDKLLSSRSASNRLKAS
Text: The polo-like kinase 1 (Plk1) is a member of a conserved subfamily of serine / threonine protein kinases that plays a pivotal roles in cell proliferation. It has a C-terminal non-catalytic region called the polo-box domain (PBD) that plays a crucial role in the subcellular localization of the Plk1. […] Furthermore, depletion of the overexpressed Plk1 by RNAi efficiently induces apoptotic cell death in cancer and reduces tumor growth in mouse xenograft models. Thus, targeting Plk1 is an appealing strategy for anti-cancer therapy. Therefore, this project aimed to screen the Molecular Libraries Small Molecule Repository (MLSMR) using a novel approach to find inhibitors that target the Plk1 PBD instead of the conventional N-terminal catalytic domain. This project employed a fluorescence polarization (FP) assay using a FITC-conjugated phospho-9-mer (p-9-mer) peptide and purified human Plk1 PBD protein. The identified small molecule inhibitors of Plk1 PBD can then further be developed into useful tools for biomedical and clinical research that complements or replaces current relevant disease therapy. NIH Chemical Genomics Center [NCGC] NIH Molecular Libraries Probe Centers Network [MLPCN] MLPCN Grant: MH100728 Assay Submitter (PI): Kyung Lee, NCI
Four microliter of 25 nM FITC-p-9-mer + 60 nM Plk1 PBD in buffer solution (final concentrations 25 nM and 60 nM respectively) or 4 uL of 25 nM FITC-p-9-mer (final concentration 25 nM) in buffer will be dispensed into a 1,536 Greiner medium-binding black solid plate. Small molecules at final concentrations of 18 nM to 57 uM and positive control phospho-9-mer (sequence: Ac-PPLHSpTAI-NH2) at final concentrations 26 nM to 57 uM and phospho-13-mer (sequence: Ac-[…]pTAI-NH2) at final concentrations of 1 nM to 2.3 uM will be pin-transferred (23 nL) to the plate via a Kalypsys pin-tool robotics equipped with a 1,536-pin array. The reaction plate will be centrifuged for 1 min at 1000 rpm and incubated at room temperature for 10 min. The FITC fluorescence signals will be read using the PerkinElmer ViewLux plate reader at 480 / 20 nm excitation and 540 / 20 nm S and P polarization emission wavelengths. Reagent bottles will be kept submerged into 4 °C recirculating chiller bath and all liquid lines will be covered with aluminum foil to minimize degradation. Library plates will be screened starting from the lowest to the highest concentrations to minimize compound carryover. Vehicle only plates, with DMSO being pin-transferred instead of compound solutions, will be included regularly throughout the screen to record any systematic shifts in assay signal.
On the % scale 0 is the no-effect control and ±100 the full control effect; potency means the concentration at half of the fitted maximal effect.

| Structure (SMILES) | max response, negative = inhibition | Potency |
| --- | --- | --- |
| C[C@H]1CN([C@@H](C)CO)C(=O)CCCn2cc(nn2)CO[C@@H]1CN(C)S(=O)(=O)c1ccccc1C#N | -15.7% (inactive) |  |
| Cc1cc(/C=C2/NC(=O)NC2=O)c(C)n1-c1cccnc1 | 2.71% (inactive) |  |
| COCOCCn1cc(CN2CCS(=O)(=O)N(Cc3ccc(-c4ccc(OC)cc4)cc3)C(CC(C)C)C2=O)nn1 (centres undefined) | -17% (inactive) |  |
| CC(=O)Nc1cc(-c2ccccc2N(C)C)cn2c(-c3ccc(F)c(Cl)c3)cnc12 | -6.53% (inactive) |  |
| CCc1ccc(N(C(=O)c2csnn2)C(C(=O)NC2CCCCC2)c2ccncc2)cc1 (centres undefined) | -3.61% (inactive) |  |
| COc1ccc(S(=O)(=O)Nc2ccc(O)c(Sc3nc4ccccc4s3)c2)cc1 |  | 16.8 µM (active) |
| CCOC(=O)Nc1sc(C(=O)N(C)C)c(C)c1C(=O)OCC | -6.39% (inactive) |  |
| CN1C(=O)c2cccc3c(N)ccc(c23)C1=O |  | 3.36 µM (active) |
| Cc1sc2ncn(CC(=O)NCCCC(=O)N(C)Cc3ccccc3)c(=O)c2c1C |  | 26.7 µM (active) |
| COc1ccc(CNC(=O)/C(C#N)=C/c2cccc(OC)c2OC)cc1 | -17% (inactive) |  |
| CC(C)(C)N1C(=O)c2c(C(=O)OCc3ccccc3)[nH]c(-c3ccccc3)c2C1=O | -11.2% (inactive) |  |
| COc1ccc([C@H]2CC(=O)C=C(c3ccc(CO)cc3)C2)cc1 |  | 23.8 µM (active) |
| CC(=O)c1c(C)[nH]c(=S)c(C#N)c1-c1ccc(F)cc1 | -8.58% (inactive) |  |
| Cn1c2c(c(=O)n(C)c1=O)C(c1cccc(F)c1)C(C#N)=C(N)O2 (centres undefined) | -22.7% (inactive) |  |
| Cc1cc(NC(=O)CSC2=NS(=O)(=O)c3cc(Cl)ccc3N2)no1 | -2.92% (inactive) |  |
| CCOC(=O)c1ccn(S(=O)(=O)c2ccc(C)cc2)c1-c1ccccc1 | -3.65% (inactive) |  |
| CCC(=O)Nc1sc(C(=O)N2CCCCC2)c(C)c1C#N | 0.524% (inactive) |  |
| COC(=O)c1ccccc1N=NNc1ccc([N+](=O)[O-])cc1 | 0.193% (inactive) |  |
| COc1ccc([C@H]2N[C@]3(CCCN(CC4CCCCC4)C3=O)[C@H]3C(=O)N(C)C(=O)[C@@H]23)cc1 | -7.68% (inactive) |  |
| CC1(C(=O)Nc2cccc3c2CCCC3)CCN1C(=O)CCc1ccc(Cl)cc1Cl (centres undefined) | 0.165% (inactive) |  |
| CN(Cc1ccccc1)C(=O)CCC1CCN(C(=O)c2ccco2)CC1 | -7.2% (inactive) |  |
| C=CCOc1ccccc1CNn1c(C)n[nH]c1=S | -12.8% (inactive) |  |
| CCOc1ccc(-n2c(SCC(N)=O)nnc2-c2ccco2)cc1 |  | 15 µM (active) |
| CC(=O)O[C@H]1c2ccccc2-c2ccccc2[C@@H]1OC(C)=O | 1.29% (inactive) |  |
